Measured values from PubChem BioAssay AID2429 (National Center for Advancing Translational Sciences (NCATS), 2010).
The other results are listed elsewhere or left out. Activity calls are given as the source filed them. Calls follow the shape of the full dose curve.

molecular target: 15-hydroxyprostaglandin dehydrogenase [NAD(+)] (Homo sapiens) (UniProt P15428); test: Confirmation qHTS Assay for Inhibitors of HPGD (15-Hydroxyprostaglandin Dehydrogenase); conditions: recombinant HPGD, NADH fluorescence, PGE2 substrate
Sequence (P15428 whole entry, looked up): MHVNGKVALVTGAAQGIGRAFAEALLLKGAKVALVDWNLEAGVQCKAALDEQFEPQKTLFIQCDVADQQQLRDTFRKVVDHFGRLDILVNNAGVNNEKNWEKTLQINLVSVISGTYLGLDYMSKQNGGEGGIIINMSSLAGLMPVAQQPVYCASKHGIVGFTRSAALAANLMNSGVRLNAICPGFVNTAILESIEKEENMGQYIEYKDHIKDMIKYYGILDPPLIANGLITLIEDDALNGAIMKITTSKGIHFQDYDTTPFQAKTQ
Source text: Assay Overview: Human 15-Hydroxyprostaglandin dehydrogenase (HPGD) catalyzes the inactivation of prostaglandin E2, and plays a major role in cancer biology by antagonizing the oncogenic potential of cyclooxygenase type 2 (COX2). Assays are available, based on absorbance/fluorescence increase of NADH with the substrate 15-OH prostaglandin E2. Inhibition of HPGD activity was screened by utilizing prostaglandin as an electron donor and NAD+ as an electron acceptor/cofactor. An increase in the fluorescence intensity due to conversion of NAD+ to NADH was used to measure the enzyme activity. This assay is a confirmation screen of primary qHTS protocol (See AID 894). References 1. Myung SJ, Rerko RM, Yan M, Platzer P, Guda K, Dotson A, Lawrence E, Dannenberg AJ, Lovgren AK, Luo G, Pretlow TP, Newman RA, Willis J, Dawson D, Markowitz SD. 15-Hydroxyprostaglandin dehydrogenase is an in vivo suppressor of colon tumorigenesis. Proc Natl Acad Sci U S A. 2006 Aug 8;103(32):12098-102. 2. Yan M, Rerko RM, Platzer P, Dawson D, Willis J, Tong M, Lawrence E, Lutterbaugh J, Lu S, Willson JK, Luo G, Hensold J, Tai HH, Wilson K, Markowitz SD. 15-Hydroxyprostaglandin dehydrogenase, a COX-2 oncogene antagonist, is a TGF-beta-induced suppressor of human gastrointestinal cancers. Proc Natl Acad Sci U S A. 2004 Dec 14;101(50):17468-73. 3. Yang L, Amann JM, Kikuchi T, Porta R, Guix M, Gonzalez A, Park KH, Billheimer D, Arteaga CL, Tai HH, Dubois R, Carbone DP, Johnson DH. Inhibition of Epidermal Growth Factor Receptor Signaling Elevates 15-Hydroxyprostaglandin Dehydrogenase in Non-Small-Cell Lung Cancer. Cancer Res. 2007 Jun 15;67(12):5587-5593. NIH Chemical Genomics Center [NCGC] Structural Genomics Consortium [SGC]
Buffer: 50 mM Tris-HCl, 0.01% Tween 20, pH 8. Enzyme Buffer: 50 mM Tris-HCl, 0.5 mM NAD+ and 0.01% Tween 20, pH 8. Reagents/Controls: Buffer in columns 3 and 4 as negative control (no enzyme). Substrate/cofactor solution: 1 mM NAD+ and 30 uM prostaglandin (Sigma, prostaglandin E2, # P5640) final concentrations dispensed throughout the plate. Enzyme: 20 nM HPGD final concentration in columns 1, 2, 5-48. Column 1 and 2 is neutral (100% activity). A titration of control inhibitor GW5074 (G6416 Sigma-Aldrich, St. Louis, MO) top concentration 10 mM in DMSO, then 1:2 dilution for a total of 16 concentrations in duplicate) was pin-transferred into column 2. Assay Steps: Three uL of enzyme were dispensed to 1536-well Greiner black solid bottom plates. Compounds and control inhibitor (23 nL) were transferred via Kalypsys PinTool. The plates were incubated for 15 min at room temperature, and then 1 uL of substrate/cofactor solution was added to start the reaction. The plates were immediately transferred to and read 5 times every 30 seconds on ViewLux High-throughput CCD imager (Perkin-Elmer) using 360 nm excitation and 450 nm emission fluorescence protocol. The fluorescence intensity difference between the last and the first time points was used to compute reaction progress.

**Q.** With CC1CCN(C(=O)c2ccc(CSc3ccc(Cl)cc3)cc2)CC1 as the molecule, how does the Potency read?
**A.** 0.631 µM (active)

**Q.** Which Potency does the source give for CN(c1ccc(C(=O)N2CCc3ccccc3C2)cc1)S(C)(=O)=O here?
**A.** 14.1 µM (active)

**Q.** With Cc1ccnc(-n2sc3ccccc3c2=O)n1 as the molecule, how does the Potency read?
**A.** 3.16 µM (active)

**Q.** For CC1CCN(C(=O)c2cc3nc(C4CC4)cc(C(F)(F)F)n3n2)CC1, which Potency is on record?
**A.** 3.98 µM (active)

**Q.** How did the Potency turn out when O=C(c1ccc(CSc2ccccc2)cc1)N1CCCCCC1 was run?
**A.** 0.224 µM (active)
